# From PubChem BioAssay (NCATS)
# Records with an inconclusive call do not appear. Activity calls are given as the source filed them. Unless noted, the call rests on the fitted dose curve; in most records, active means well fitted curve in the direction sought with a large enough effect; inconclusive means small, poorly fitted or top-dose-only effect, or another doubt; inactive means no such curve, though single readings can be large; an effect the other way counts as inactive or inconclusive.
# How the values were obtained:
# [1] = Quantitative High-Throughput drug screen in 47 multiple myeloma cell lines against the NCATS MIPE library collection: PCM6_Riken cell viability assay (AID 1919870); further: nearly all actives have a fitted effect of over 30% in size; further: potency means the concentration at half of the fitted maximal effect
# Procedure, shortened: (§1)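 MIPE 4.0 approved/investigational drugs; 500 cells/well; 48 h 37 °C humidified 5% CO2; CTG luminescence readout; DMSO = 100%, media = 0% viability.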
# [2] = Quantitative High-Throughput drug screen in 47 multiple myeloma cell lines against the NCATS MIPE library collection: RPMI8226_ATCC cell viability assay (AID 1919871); further: nearly all actives have a fitted effect of over 30% in size; further: potency means the concentration at half of the fitted maximal effect
# Procedure, shortened: as §1
# [3] = Quantitative High-Throughput drug screen in 47 multiple myeloma cell lines against the NCATS MIPE library collection: OPM2_DSMZ cell viability assay (AID 1919872); further: nearly all actives have a fitted effect of over 30% in size; further: potency means the concentration at half of the fitted maximal effect
# Procedure, shortened: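 Relative luminescence from CellTiter-Glo served as the viability signal, referenced to DMSO-treated (100%) and cell-free medium (0%) controls. Treatment lasted 48 hours at 37C with 500 cells per well.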
# [4] = Quantitative High-Throughput drug screen in 47 multiple myeloma cell lines against the NCATS MIPE library collection: KMS11_JCRBsus cell viability assay (AID 1919873); further: nearly all actives have a fitted effect of over 50% in size; further: potency means the concentration at half of the fitted maximal effect
# Procedure, shortened: as §1
# [5] = Quantitative High-Throughput drug screen in 47 multiple myeloma cell lines against the NCATS MIPE library collection: KMS28BM_JCRB cell viability assay (AID 1919874); further: nearly all actives have a fitted effect of over 35% in size; further: potency means the concentration at half of the fitted maximal effect
# Procedure, shortened: as §1
# [6] = qHTS drug screen for cell cycle checkpoint inhibitors in PARPi-resistant BRCA-mutant ovarian cancer cell lines. (AID 1963452; calls by dose curve); conditions: PEO1/OlaR viability, CellTiter-Glo luminescence, 96 h, stronger effect = lower value
# Procedure, shortened: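 PEO1, PEO4 and PEO1/OlaR ovarian cancer cells, 600 per well, exposed 96 h at 37C to a dilution series. Viability read by CellTiter-Glo luminescence, normalized to DMSO and empty wells; activity summarized as Z-AUC.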
# [7] = qHTS for identification of novel therapeutic agents for treatment of microphthalmiaassociated transcription factor (MiT) renal cell carcinoma (RCC) (AID 1963991); conditions: CellTiter-Glo, 48 h, stronger effect = lower value;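 further: curves scaled with 100% = DMSO viability and 0% = empty wells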
# Procedure, shortened: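 UOK109/UOK124/UOK145 (TFE3 fusions, three partners); 500 cells/well; MIPE v4.0, 1912 cpds, 11 conc.; 48 h, 37 C; CellTiter-Glo, 15 min RT; lum. Norm.: DMSO 100%, empty 0%.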
# [8] = biological target: Cytochrome P450 3A4 (Homo sapiens) (UniProt P08684); assay: qHTS for inhibitors of CYP3A4 against the NCATS DSHEA and TCM libraries (AID 1919971);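 further: on the % scale 0 is the no-effect control and ±100 the full control effect; inhibition lowers luminescence from luciferin made by CYP3A4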
# Chain of Cytochrome P450 3A4 (Homo sapiens) (P08684 whole entry, looked up): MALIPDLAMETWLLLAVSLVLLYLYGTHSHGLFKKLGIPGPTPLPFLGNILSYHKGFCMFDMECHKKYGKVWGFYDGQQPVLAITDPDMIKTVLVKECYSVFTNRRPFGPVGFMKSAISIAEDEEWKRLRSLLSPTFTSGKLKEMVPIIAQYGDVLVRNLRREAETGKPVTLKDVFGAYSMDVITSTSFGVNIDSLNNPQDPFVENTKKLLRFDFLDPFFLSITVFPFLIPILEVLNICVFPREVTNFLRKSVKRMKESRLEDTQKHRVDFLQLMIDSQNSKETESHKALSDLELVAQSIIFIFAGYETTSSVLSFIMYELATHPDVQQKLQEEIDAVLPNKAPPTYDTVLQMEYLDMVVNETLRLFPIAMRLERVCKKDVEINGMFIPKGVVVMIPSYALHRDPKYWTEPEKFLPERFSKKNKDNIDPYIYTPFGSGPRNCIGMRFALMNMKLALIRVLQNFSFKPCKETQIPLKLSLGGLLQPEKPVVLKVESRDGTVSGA
# Procedure, shortened: (§2)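 Luminescent P450-Glo format: compounds preincubated 15 min with enzyme and luciferin substrate, reaction run 30-45 min after NADPH regeneration solution. Intraplate controls: ketoconazole for CYP3A4 and CYP2C19, sulfaphenazole for CYP2C9.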
# [9] = biological target: Cytochrome P450 2D6 (Homo sapiens) (UniProt P10635); assay: qHTS for inhibitors of CYP2D6 against the NCATS DSHEA and TCM libraries (AID 1919972); further: on the % scale 0 is the no-effect control and ±100 the full control effect
# Chain of Cytochrome P450 2D6 (Homo sapiens) (P10635 whole entry, looked up): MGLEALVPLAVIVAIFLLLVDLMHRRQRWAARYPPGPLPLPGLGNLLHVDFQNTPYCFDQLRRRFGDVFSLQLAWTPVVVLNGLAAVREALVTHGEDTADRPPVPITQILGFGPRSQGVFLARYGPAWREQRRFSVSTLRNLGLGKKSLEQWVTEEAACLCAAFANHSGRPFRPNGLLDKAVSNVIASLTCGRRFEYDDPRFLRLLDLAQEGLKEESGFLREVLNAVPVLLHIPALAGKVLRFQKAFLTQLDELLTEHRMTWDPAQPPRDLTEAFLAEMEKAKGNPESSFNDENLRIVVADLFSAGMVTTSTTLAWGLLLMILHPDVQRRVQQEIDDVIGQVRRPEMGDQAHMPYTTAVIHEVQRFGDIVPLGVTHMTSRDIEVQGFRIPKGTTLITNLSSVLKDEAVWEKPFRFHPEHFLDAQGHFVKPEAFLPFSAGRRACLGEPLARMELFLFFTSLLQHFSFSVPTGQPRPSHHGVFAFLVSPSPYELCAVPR
# Procedure, shortened: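 Luminescent P450-Glo read-out of CYP2D6 turnover of a luciferin substrate after NADPH-driven reaction of 30-45 min at room temperature. Compounds were first preincubated 15 min with enzyme at titrated concentrations; quinidine was the intraplate control.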
# [10] = KB-3-1 P-gp reporter qHTS against the NCATS DSHEA and TCM libraries (AID 1919975); further: 0% is about no effect
# Procedure, shortened: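 Parental KB-3-1 cells, 500 cells/well, in DMEM with 10% FBS, exposed 72 h at 37 C to compounds in concentration-response. Viability read by CellTiter-Glo luminescence after 30 min at room temperature.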
# [11] = qHTS Counterscreen for compound interference against the NCATS DSHEA and TCM libraries (AID 1919978); conditions: firefly luciferase detection reagent interference, luminescence;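 further: compounds preincubated with 1 µM D-luciferin or buffer before detection reagent; % of control where 0% means no effect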
# Procedure, shortened: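 Firefly luciferase detection reagent was added after compounds (19.5 nM–39.8 uM final) had been incubated 15 min at room temperature with 1 uM D-luciferin or with 100 mM phosphate buffer alone. Luminescence was read after 30 min at room temperature.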
# [12] = Dual reporter qHTS for agonist of Pregnane X Receptor (hPXR) against the NCATS DSHEA and TCM libraries: Fluorescence readout (AID 1920058); further: 0% is about no effect
# Procedure, shortened: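 hPXR-Luc HepG2 cells, 2000/well in charcoal-stripped serum, attached 5 h, dosed for ~24 h at 37 °C. Fluorescence read is CellTiter-Fluor viability (Ex/Em 405/540 nm); rifampicin positive, tetraoctyl ammonium bromide (92 µM) cytotoxicity controls.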
# [13] = biological target: Nuclear receptor subfamily 1 group I member 2 (Homo sapiens) (UniProt O75469); assay: Dual reporter qHTS for agonist of Pregnane X Receptor (hPXR) against the NCATS DSHEA and TCM libraries: Luminescence readout (AID 1920059); further: potency means the concentration at half of the fitted maximal effect
# Chain of Nuclear receptor subfamily 1 group I member 2 (Homo sapiens) (O75469 whole entry, looked up): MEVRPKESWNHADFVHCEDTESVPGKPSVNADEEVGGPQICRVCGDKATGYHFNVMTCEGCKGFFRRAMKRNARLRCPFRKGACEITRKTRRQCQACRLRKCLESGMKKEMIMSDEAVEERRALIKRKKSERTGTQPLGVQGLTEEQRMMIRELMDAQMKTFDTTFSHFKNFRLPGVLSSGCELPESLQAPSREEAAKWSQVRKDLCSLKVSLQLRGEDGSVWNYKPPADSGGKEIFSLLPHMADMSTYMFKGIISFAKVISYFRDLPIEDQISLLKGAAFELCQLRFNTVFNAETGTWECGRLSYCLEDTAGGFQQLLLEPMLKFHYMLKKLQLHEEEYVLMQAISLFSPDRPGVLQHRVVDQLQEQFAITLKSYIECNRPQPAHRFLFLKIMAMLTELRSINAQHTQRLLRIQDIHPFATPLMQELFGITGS
# Procedure, shortened: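 hPXR-LucHepG2 cells in phenol red-free DMEM with 5% charcoal-stripped FBS, 2000 cells/well, attached 5 h, then exposed 24 h at 37C to compounds; rifampicin as positive agonist control (2.8 nM–92 uM). Luciferase luminescence read.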
# [14] = biological target: Nuclear receptor subfamily 1 group I member 2 (Homo sapiens) (UniProt O75469); assay: Dual reporter qHTS for antagonist of Pregnane X Receptor (hPXR) against the NCATS DSHEA and TCM libraries: Luminescence Readout (AID 1920060);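 further: HepG2 cells carrying hPXR luciferase reporter stimulated with rifampicin at 2 µM; 0% is about no effect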
# Procedure, shortened: (§3)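 HepG2 hPXR-Luc, 2000 cells/well, charcoal-stripped FBS medium; 5 h attach; RIF 2 uM final; 24 h 37C/5% CO2; CellTiter-Fluor 1 h, fluor 405/540; ONE-Glo 30 min RT, lum.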
# [15] = Dual reporter qHTS for antagonist of Pregnane X Receptor (hPXR) against the NCATS DSHEA and TCM libraries: Fluorescence Readout (AID 1920061); further: 0% is about no effect
# Procedure, shortened: as §3
# [16] = qHTS profiling for inhibitors of Plasmodium falciparum proliferation (AID 504749);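 further: 0% = DMSO vehicle and full inhibition = artemisinin control; nearly all actives have a fitted effect of over 60% in size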; conditions: P. falciparum in erythrocytes, SYBR Green DNA, 72 h, at 28.7 µM (top of the series)
# Procedure, shortened: (§4)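 Parasite proliferation within erythrocytes, 72 h exposure. Endpoint: SYBR Green I fluorescence after overnight lysis at room temperature. Controls: 0.29 uM artemisinin, DMSO.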
# 3D7 = assay: as above; conditions: P. falciparum in erythrocytes, SYBR Green DNA, 72 h; series mostly up to 28.7 µM
# Procedure, shortened: as §4
# [17] = biological target: Cytochrome P450 2C9 (Homo sapiens) (UniProt P11712); assay: qHTS for inhibitors of CYP2C9 against the NCATS DSHEA and TCM libraries (AID 1919973);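 further: luminogenic pro-luciferin CYP2C9 substrate turned into luciferin with NADPH regeneration; on the % scale 0 is the no-effect control and ±100 the full control effect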
# Chain of Cytochrome P450 2C9 (Homo sapiens) (P11712 whole entry, looked up): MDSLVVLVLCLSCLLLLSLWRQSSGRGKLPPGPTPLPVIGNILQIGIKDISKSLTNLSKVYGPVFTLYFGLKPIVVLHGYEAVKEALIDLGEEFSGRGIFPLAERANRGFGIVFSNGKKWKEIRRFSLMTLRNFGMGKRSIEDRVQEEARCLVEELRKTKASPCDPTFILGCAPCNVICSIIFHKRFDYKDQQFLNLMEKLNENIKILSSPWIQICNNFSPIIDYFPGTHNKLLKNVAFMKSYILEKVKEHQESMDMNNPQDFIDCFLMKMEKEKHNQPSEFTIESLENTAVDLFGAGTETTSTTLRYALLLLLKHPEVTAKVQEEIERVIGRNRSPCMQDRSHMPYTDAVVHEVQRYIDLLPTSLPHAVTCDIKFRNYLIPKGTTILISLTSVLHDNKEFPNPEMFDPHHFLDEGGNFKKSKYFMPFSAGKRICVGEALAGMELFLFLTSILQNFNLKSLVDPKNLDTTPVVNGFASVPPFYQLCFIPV
# Procedure, shortened: as §2
# [18] = biological target: Cytochrome P450 2C19 (Homo sapiens) (UniProt P33261); assay: qHTS for inhibitors of CYP2C19 against the NCATS DSHEA and TCM libraries (AID 1919974);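 further: luminescence from luciferin released by CYP2C19 oxidation of a pro-luciferin substrate; on the % scale 0 is the no-effect control and ±100 the full control effect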
# Chain of Cytochrome P450 2C19 (Homo sapiens) (P33261 whole entry, looked up): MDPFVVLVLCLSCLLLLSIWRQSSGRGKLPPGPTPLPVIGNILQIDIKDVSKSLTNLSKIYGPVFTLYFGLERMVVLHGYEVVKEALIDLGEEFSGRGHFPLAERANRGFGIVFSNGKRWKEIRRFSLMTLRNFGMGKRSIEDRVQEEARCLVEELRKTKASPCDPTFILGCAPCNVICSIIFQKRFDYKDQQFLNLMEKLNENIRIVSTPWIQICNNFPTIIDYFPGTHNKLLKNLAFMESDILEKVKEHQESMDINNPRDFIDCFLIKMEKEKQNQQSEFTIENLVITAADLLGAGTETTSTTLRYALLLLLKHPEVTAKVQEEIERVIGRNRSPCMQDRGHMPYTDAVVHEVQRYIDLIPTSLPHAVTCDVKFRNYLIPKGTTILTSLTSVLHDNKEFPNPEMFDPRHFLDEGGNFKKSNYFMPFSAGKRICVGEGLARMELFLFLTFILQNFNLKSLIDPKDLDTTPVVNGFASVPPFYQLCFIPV
# Procedure, shortened: as §2
# [19] = biological target: Cytochrome P450 1A2 (Homo sapiens) (UniProt P05177); assay: qHTS for inhibitors of CYPIA2 against the NCATS DSHEA and TCM libraries (AID 1919976);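 further: light from luciferin formed by CYP1A2 from a pro-luciferin substrate; on the % scale 0 is the no-effect control and ±100 the full control effect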
# Chain of Cytochrome P450 1A2 (Homo sapiens) (P05177 whole entry, looked up): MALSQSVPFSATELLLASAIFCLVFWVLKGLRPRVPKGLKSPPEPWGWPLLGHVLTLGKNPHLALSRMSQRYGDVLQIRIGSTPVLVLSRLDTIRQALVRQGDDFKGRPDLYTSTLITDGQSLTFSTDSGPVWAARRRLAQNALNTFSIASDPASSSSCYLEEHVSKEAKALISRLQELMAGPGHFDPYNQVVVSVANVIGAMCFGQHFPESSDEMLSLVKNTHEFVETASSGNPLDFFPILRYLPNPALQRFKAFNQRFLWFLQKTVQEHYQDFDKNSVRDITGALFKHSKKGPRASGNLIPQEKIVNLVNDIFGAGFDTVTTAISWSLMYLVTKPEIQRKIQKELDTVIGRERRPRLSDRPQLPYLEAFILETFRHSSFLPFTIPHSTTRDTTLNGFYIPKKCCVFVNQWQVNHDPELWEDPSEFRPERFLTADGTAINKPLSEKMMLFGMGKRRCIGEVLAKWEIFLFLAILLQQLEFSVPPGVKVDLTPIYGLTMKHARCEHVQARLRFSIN
# Procedure, shortened: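 Human CYP1A2 with pro-luciferin substrate (typically 100 mM KPO4), 15 min preincubation with compound, then 1x NADPH regeneration for 30-45 min at room temperature in the dark. Luciferin quantified by luciferase luminescence; furafylline intraplate control.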
# [20] = measured here: PEO1 parental Z-AUC
# [21] = TFE3-RCC UOK109 viability, measured here: UOK109 Z-AUC
# [22] = TFE3-RCC viability, measured here: UOK124 Z-AUC
# [23] = TFE3-RCC viability, measured here: UOK145 Z-AUC
structure (smiles),measurement,setting,value
Cc1ccc(S(=O)(=O)OCC(=O)Nc2ccc(C(=O)O)c(O)c2)cc1,Potency,[1],20.9 µM (active)
same,Potency,[2],inactive
same,Potency,[3],inactive
same,Potency,[4],inactive
same,Potency,[5],inactive
same,Z-AUC,[6],1.67 (inactive)
same,Z-AUC,[6]; [20],1.37
same,Z-AUC,[6]; measured here: PEO4 Z-AUC,1.35
same,z-score,[7]; [21],-0.0907
same,z-score,[7]; [22],0.585
same,z-score,[7]; [23],-0.321
C[C@@H](N)c1ccc(C(=O)Nc2ccnc3[nH]ccc23)cc1,Potency,[1],16.6 µM (active)
same,Potency,[2],inactive
same,Potency,[3],inactive
same,Potency,[5],23.5 µM (active)
same,Z-AUC,[6],0.345 (inactive)
same,Z-AUC,[6]; [20],0.635
same,Z-AUC,[6]; measured here: PEO4 Z-AUC,0.729
COc1ccc(-c2oc3c(CC=C(C)C)c(O)cc(O)c3c(=O)c2O)cc1,Potency,[1],7.43 µM (active)
same,Potency,[2],20.9 µM (active)
same,Potency,[3],inactive
same,Potency,[5],3.72 µM (active)
same,Z-AUC,[6],0.707 (inactive)
same,Z-AUC,[6]; [20],0.584
same,Z-AUC,[6]; measured here: PEO4 Z-AUC,0.876
CC(C)(CO)[C@@H](O)C(=O)NCCC(=O)O,Potency,[1],16.6 µM (active)
same,Potency,[2],inactive
same,Potency,[3],inactive
same,Potency,[5],inactive
same,outcome,[8],inactive
same,outcome,[9],inactive
same,outcome,[10],inactive
same,max response,[11],-1.56% (inactive)
same,Potency,[12],inactive
same,Potency,[13],11.2 µM (active)
same,outcome,[14],inactive
same,outcome,[15],inactive
same,z-score,[7]; [21],1.12
same,z-score,[7]; [22],0.429
same,z-score,[7]; [23],-0.0311
CO[C@H]1O[C@@H]2O[C@@]3(C)CC[C@@H]4[C@@H](C)CC[C@@H]([C@H]1C)[C@@]24OO3,Potency,[1],inactive
same,Potency,[2],0.833 µM (active)
same,Potency,[3],inactive
same,Potency,[4],inactive
same,z-score,[7]; [21],1.01
same,z-score,[7]; [22],0.926
same,z-score,[7]; [23],0.763
O=C(O)c1nc(=O)[nH]c(=O)[nH]1,Potency,[1],inactive
same,Potency,[2],10.2 µM (active)
same,Potency,[3],inactive
same,Potency,[4],11.5 µM (active)
same,Z-AUC,[6],0.306 (inactive)
same,Z-AUC,[6]; [20],-0.133
same,Z-AUC,[6]; measured here: PEO4 Z-AUC,-0.258
same,z-score,[7]; [21],1.29
same,z-score,[7]; [22],0.587
same,z-score,[7]; [23],1.2
same,"activity, negative = inhibition",[16]; parasite line A,-16.8% (inactive)
same,"activity, negative = inhibition",[16]; parasite line B,-28.2% (inactive)
same,Potency,3D7,inactive
Cc1[nH]c(C=C2C(=O)Nc3ccc(S(=O)(=O)N(C)c4cccc(Cl)c4)cc32)c(C)c1C(=O)N1CCN(C)CC1,Potency,[1],14.8 µM (active)
same,Potency,[2],23.5 µM (active)
same,Potency,[3],20.9 µM (active)
same,Potency,[5],16.6 µM (active)
NCC1CCC(C(=O)O)CC1 (configuration not stated),Potency,[1],inactive
same,Potency,[2],inactive
same,Potency,[3],inactive
same,Potency,[4],inactive
same,Potency,[5],inactive
same,Z-AUC,[6],-0.425 (inactive)
same,Z-AUC,[6]; [20],-0.68
same,Z-AUC,[6]; measured here: PEO4 Z-AUC,-0.142
same,z-score,[7]; [21],0.68
same,z-score,[7]; [22],0.972
same,z-score,[7]; [23],0.669
CC1=C(C(=O)Nc2cc3cn[nH]c3cc2F)C(c2ccc(C(F)(F)F)cc2)CC(=O)N1 (configuration not stated),Potency,[1],10.5 µM (active)
same,Potency,[2],inactive
same,Potency,[3],inactive
same,Potency,[4],inactive
same,Potency,[5],inactive
same,Z-AUC,[6],-0.362 (inactive)
same,Z-AUC,[6]; [20],-0.272
same,Z-AUC,[6]; measured here: PEO4 Z-AUC,-0.273
same,z-score,[7]; [21],0.673
same,z-score,[7]; [22],0.25
same,z-score,[7]; [23],0.771
COc1nc(C)cnc1NS(=O)(=O)c1cccnc1-c1ccc(-c2nnco2)cc1,Potency,[1],inactive
same,Potency,[2],inactive
same,Potency,[3],inactive
same,Potency,[4],inactive
same,Potency,[5],inactive
same,Z-AUC,[6],1.25 (inactive)
same,Z-AUC,[6]; [20],1.67
same,Z-AUC,[6]; measured here: PEO4 Z-AUC,1.16
same,z-score,[7]; [21],1.22
same,z-score,[7]; [22],0.956
same,z-score,[7]; [23],0.662
NC[C@H]1O[C@H](O[C@@H]2[C@@H](O)[C@@H](O[C@H]3O[C@H](CO)[C@@H](O)[C@H](N)[C@@H]3O)[C@H](N)C[C@@H]2N)[C@H](O)[C@@H](O)[C@H]1O,Potency,[1],inactive
same,Potency,[2],inactive
same,Potency,[3],inactive
same,Potency,[5],inactive
same,Z-AUC,[6],1.2 (inactive)
same,Z-AUC,[6]; [20],0.776
same,Z-AUC,[6]; measured here: PEO4 Z-AUC,0.763
CC(C)=CCCC(C)=CCCC(C)=CCCC(C)=CCCC(C)=CCCC(C)=CCCC(C)=CCCC(C)=CCCC(C)=CCO,Potency,[1],inactive
same,Potency,[2],inactive
same,Potency,[3],inactive
same,Potency,[4],inactive
same,Potency,[5],inactive
same,z-score,[7]; [21],0.865
same,z-score,[7]; [22],0.571
same,z-score,[7]; [23],1.27
COc1ccc(-c2cc3nccn3c(Nc3ncccc3C(N)=O)n2)cc1OC,Potency,[1],0.264 µM (active)
same,Potency,[2],inactive
same,Potency,[3],8.33 µM (active)
same,Potency,[5],6.62 µM (active)
same,Z-AUC,[6],0.398 (inactive)
same,Z-AUC,[6]; [20],0.401
same,Z-AUC,[6]; measured here: PEO4 Z-AUC,0.0675
OC[C@H]1O[C@@H](OCCc2ccc(O)cc2)[C@H](O)[C@@H](O)[C@H]1O,Potency,[1],inactive
same,Potency,[2],inactive
same,Potency,[3],inactive
same,Potency,[4],inactive
same,outcome,[8],inactive
same,outcome,[9],inactive
same,Potency,[17],inactive
same,Potency,[18],inactive
same,outcome,[10],inactive
same,outcome,[19],inactive
same,max response,[11],1.11% (inactive)
same,Potency,[12],inactive
same,Potency,[13],inactive
same,outcome,[14],inactive
same,outcome,[15],inactive
same,z-score,[7]; [21],0.167
same,z-score,[7]; [22],0.0834
same,z-score,[7]; [23],-0.171
